Test [1] in a line: A CellTox Green Cytotoxicity Assay to monitor cytotoxicity in HEK293 cells - 40 hour (AID 1224871). Further: nearly all actives have a fitted effect of over 45% in size. The procedure, abridged: (§1)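 Read-out: fluorescence of a cell-impermeant cyanine dye staining DNA of dead cells, proportional to cytotoxicity. HEK293, 600 cells/well with reagent, compound (23 nL DMSO) added after 5 h; reads at 0, 8, 16, 24, 32, 40 h.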
Test [2] in a line: qHTS RealTime-Glo MT Cell Viability Assay in HepG2 cells - 8 hour (AID 1224873). Further: nearly all actives have a fitted effect of over 55% in size. In short, it runs like this:
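HepG2 cells (600/well) mixed with RealTime-Glo MT reagent, settled 5 h at 37 C/5% CO2 before compound addition. Nonlytic NanoLuc luminescence from viable-cell prosubstrate reduction read repeatedly during 40 h treatment at 37 C.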

Test [3] can be described thus: A CellTox Green Cytotoxicity Assay to monitor cytotoxicity in HEK293 cells - 24 hour (AID 1224875). Further: series mostly up to about 77 µM; nearly all actives have a fitted effect of over 45% in size. In short, it runs like this: as §1
Test [4] in a line: A CellTox Green Cytotoxicity Assay to monitor cytotoxicity in HepG2 cells - 16 hour (AID 1224876). Further: nearly all actives have a fitted effect of over 45% in size. In short, it runs like this: (§2)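 HepG2, 600 cells/well premixed w/ CellTox Green; 5 h settle, 37 C/5% CO2; pintool cpd add (DMSO); 37 C, 40 h; fluorescence read at 0, 8, 16, 24, 32, 40 h.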
Test [5] in a line: qHTS RealTime-Glo MT Cell Viability Assay in HepG2 cells - 32 hour (AID 1224877). Further: nearly all actives have a fitted effect of over 55% in size. The procedure, abridged: (§3)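 Cell number in HepG2 cultures estimated from NanoLuc luminescence generated by metabolic reduction of a prosubstrate by living cells. The homogeneous, nonlytic format allowed repeated reads at 0, 8, 16, 24, 32 and 40 h of compound exposure.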
Test [6] in a line: A CellTox Green Cytotoxicity Assay to monitor cytotoxicity in HepG2 cells - 24 hour (AID 1224878). Further: nearly all actives have a fitted effect of over 45% in size. In short, it runs like this:
as §2

The nature of test [7]: A CellTox Green Cytotoxicity Assay to monitor cytotoxicity in HepG2 cells - 40 hour (AID 1224879). Further: nearly all actives have a fitted effect of over 40% in size. Further: potency means the concentration at half of the fitted maximal effect. In short, it runs like this:
as §2

Test [8] can be described thus: qHTS RealTime-Glo MT Cell Viability Assay in HEK293 cells - 0 hour (AID 1224880). The procedure, abridged: (§4)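 Luminescence readout at each listed time point; HEK293, 600 cells/well, RealTime-Glo MT reagent added with cells; compounds pinned (23 nL in DMSO) after 5 h at 37 C; continuous culture at 37 C.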
Test [9] is described as follows: A CellTox Green Cytotoxicity Assay to monitor cytotoxicity in HEK293 cells - 32 hour (AID 1224881). Further: nearly all actives have a fitted effect of over 40% in size. The procedure, abridged: as §1
Test [10] can be described thus: A CellTox Green Cytotoxicity Assay to monitor cytotoxicity in HepG2 cells - 0 hour (AID 1224882). Further: nearly all actives have a fitted effect of over 35% in size. The procedure, abridged:
as §2

Test [11] can be described thus: A CellTox Green Cytotoxicity Assay to monitor cytotoxicity in HepG2 cells - 32 hour (AID 1224883). Further: nearly all actives have a fitted effect of over 50% in size. In short, it runs like this:
as §2

Test [12] in a line: A CellTox Green Cytotoxicity Assay to monitor cytotoxicity in HEK293 cells - 8 hour (AID 1224884). Further: nearly all actives have a fitted effect of over 35% in size. The procedure, abridged: as §1
Test [13] is described as follows: qHTS RealTime-Glo MT Cell Viability Assay in HepG2 cells - 16 hour (AID 1224885). Further: nearly all actives have a fitted effect of over 50% in size. In short, it runs like this: as §3
Test [14] can be described thus: A CellTox Green Cytotoxicity Assay to monitor cytotoxicity in HEK293 cells - 16 hour (AID 1224888). Further: nearly all actives have a fitted effect of over 35% in size. The procedure, abridged:
as §1

Test [15] can be described thus: qHTS RealTime-Glo MT Cell Viability Assay in HepG2 cells - 0 hour (AID 1224889). Further: nearly all actives have a fitted effect of over 50% in size. In short, it runs like this: as §3
Test [16] in a line: A CellTox Green Cytotoxicity Assay to monitor cytotoxicity in HepG2 cells - 8 hour (AID 1224890). Further: nearly all actives have a fitted effect of over 45% in size. The procedure, abridged:
as §2

Test [17] is described as follows: qHTS RealTime-Glo MT Cell Viability Assay in HEK293 cells - 16 hour (AID 1224872). Further: top concentration of the series differs between compounds; nearly all actives have a fitted effect of over 50% in size. In short, it runs like this: (§5)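 Homogeneous bioluminescent viability format in HEK293 cells (600 cells/well). Following 5 h at 37 C/5% CO2, 23 nL compound was pintooled; the signal was measured repeatedly during 40 h incubation.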
Test [18] in a line: qHTS RealTime-Glo MT Cell Viability Assay in HEK293 cells - 40 hour (AID 1224874). Further: nearly all actives have a fitted effect of over 50% in size. To be noted: RealTime-Glo luminescence; max response: active compounds read low. In short, it runs like this:
as §4

Test [19] is described as follows: qHTS RealTime-Glo MT Cell Viability Assay in HEK293 cells - 24 hour (AID 1224886). In short, it runs like this: as §5
The nature of test [20]: qHTS RealTime-Glo MT Cell Viability Assay in HEK293 cells - 8 hour (AID 1224887). The procedure, abridged: as §4

Structures are written as SMILES. A number with no mark means an inactive call. Records with an inconclusive call do not appear. Activity calls are given as the source filed them. The call rests on the fitted dose curve; in most records, active means well fitted curve in the direction sought with a large enough effect in the repeat runs; inconclusive means weak or mixed curves; inactive means no such curve, though single readings can be large; an effect the other way counts as inactive or inconclusive.
On the % scale 0 is the no-effect control and ±100 the full control effect.

Take `COC(=O)Nc1nc2ccc(C(=O)c3ccccc3)cc2[nH]1`: the Potency result in test [1], in test [2], in test [3], in test [4], in test [5] and in test [6] was “inactive” each time. The Potency result in test [8], in test [9], in test [10], in [11], in test [12] and in [13] was “inactive” throughout. Moreover, the Potency entry in [14], in test [15] and in test [16] was “inactive” in each case. Also, the Potency in [7] was 0.268 µM (active).
For the compound `O=[N+]([O-])c1ccc(F)c(Cl)c1`, the Potency entry in test [1], in [17], in [3], in test [5], in [6] and in test [7] was “inactive” each time. Moreover, the Potency entry in test [8], in test [9], in test [10], in test [11], in test [12] and in [13] was “inactive” each time. Further, the Potency result in test [19], in test [20], in [14], in [15] and in test [16] was “inactive” in each case. Also, the max response in test [18] is 14.6%.
Take `O=C(O)c1cccc(C(F)(F)F)c1`: the Potency entry in test [1], in [17], in [3], in test [5], in test [6] and in [7] was “inactive” in each case. The Potency entry in [8], in test [9], in [10], in test [11], in test [12] and in test [13] was “inactive” throughout. In addition, the Potency entry in test [19], in test [20], in [14], in [15] and in test [16] was “inactive” in each case. For the same compound, the max response in [18] was -0.78%.
On to `O=C1CCc2cc(OCCCCc3nnnn3C3CCCCC3)ccc2N1`, for which the Potency entry in test [1], in test [2], in test [3], in test [4], in test [5] and in [6] was “inactive” in each case. Also, the Potency result in test [7], in [8], in test [9], in test [10], in test [11] and in [12] was “inactive” throughout. Besides, the Potency result in test [13], in [20], in [14], in [15] and in [16] was “inactive” in each case.
Regarding `CC1(C)[C@@H](O)CC[C@]2(C)[C@H]3C(=O)C=C4[C@@H]5C[C@@](C)(C(=O)O)CC[C@]5(C)CC[C@@]4(C)[C@]3(C)CC[C@@H]12`, the Potency entry in test [1], in [17], in test [3], in test [4], in test [5] and in [8] was “inactive” each time. For the same compound, the Potency result in test [9], in [10], in test [12], in test [13], in test [19] and in test [20] was “inactive” in each case. The Potency entry in test [14], in test [15] and in [16] was “inactive” each time. The max response in test [18] was 13.7%.
On to `CCCC[P+](C)(CCCC)CCCC`, for which the Potency entry in [1], in test [17], in test [3], in test [4], in test [5] and in test [6] was “inactive” in each case. The Potency entry in test [7], in [8], in [9], in test [10], in test [11] and in test [12] was “inactive” throughout. For the same compound, the Potency entry in test [13], in [20], in test [14], in test [15] and in test [16] was “inactive” each time.
Regarding `CC[N+](CC)(CC)CCOC(=O)C(C1CCCC1)C1CCCC1`, the Potency result in test [1], in test [2], in test [3], in test [4], in [5] and in [6] was “inactive” each time. For the same compound, the Potency result in [7], in test [8], in test [9], in [10], in [11] and in test [12] was “inactive” in each case. The Potency entry in [13], in test [20], in [14], in test [15] and in test [16] was “inactive” in each case.
For the compound `OC[C@H]1O[C@H](O[C@H]2O[C@H](CO)[C@@H](O)[C@H](O)[C@H]2O)[C@H](O)[C@@H](O)[C@@H]1O`, the Potency result in [17], in [2], in [3], in test [4], in test [5] and in [6] was “inactive” in each case. Moreover, the Potency result in test [7], in test [8], in test [9], in test [10], in [11] and in test [12] was “inactive” each time. Also, the Potency result in test [13], in [19], in test [20], in test [14], in [15] and in [16] was “inactive” throughout. Further, the max response in test [18] is 25.1%.
Consider `S=C([S-])NCCNC(=S)[S-].S=C([S-])NCCNC(=S)[S-].[Mn+2].[Zn+2]`, for which the Potency entry in test [1], in test [2], in test [3], in test [5], in test [6] and in test [7] was “inactive” each time. Besides, the Potency result in test [8], in test [10], in test [11], in test [12], in [13] and in [20] was “inactive” throughout. Further, the Potency result in [14], in [15] and in [16] was “inactive” each time.
`Cc1ccc(N/N=c2\c(=O)cc/c(=N\Nc3ccc(S(=O)(=O)O)cc3)c2=O)c(C)c1`: the Potency result in test [17], in test [2], in test [3], in test [5], in [6] and in test [7] was “inactive” throughout. In addition, the Potency entry in test [8], in test [9], in [10], in test [11], in test [12] and in test [13] was “inactive” throughout. Besides, the Potency result in test [19], in test [20], in test [14] and in test [16] was “inactive” each time. Further, the max response in test [18] was 1.45%.
As for `CCC(=O)C(=O)CC`, the Potency result in test [1], in [3], in [4], in [5], in test [6] and in [7] was “inactive” each time. For the same compound, the Potency entry in [8], in test [9], in test [10], in [11], in test [12] and in test [13] was “inactive” each time. Further, the Potency result in [20], in test [14], in [15] and in [16] was “inactive” each time.
Consider `Cc1ccc(C(=O)O)cc1`, for which the Potency result in [17], in test [2], in test [3], in test [5], in [8] and in test [9] was “inactive” in each case. For the same compound, the Potency result in [10], in test [12], in test [13], in test [19], in test [20] and in test [14] was “inactive” in each case. The Potency entry in [15] and in test [16] was “inactive” in each case. For the same compound, the max response in test [18] is 10%.

These data come from PubChem BioAssay (Tox21).
